# Test results from the supplement of paper PMC8387472.
# Compound: C[C@@H]1CN(CC(=O)Nc2ccc3c(c2)Cc2cccc(-c4cc(=O)cc(N5CCOCC5)o4)c2S3)C[C@H](C)O1
# Experiment: fraction of microhomology deletions among edited reads; higher = more MH deletions
# Conditions: mESC; 2uM; 72 h treatment, harvest day 5
row,Target,fraction of microhomology deletions among edited reads
1,"32.0 (DMSO control at this site: 1-bp insertion 0.03, MH deletion 0.85, edited 0.898) AGAAGTCCAGGATCAGGGGGACTGGGGTCGGGAGGGTGGGGCAGGAAGGAAGCCAGAATCA",0.896
2,"26.0 (DMSO control at this site: 1-bp insertion 0.518, MH deletion 0.262, edited 0.026) AGGGCGCGCCCCACGCACTCTGCGGCAAGTCCCTCTGCGGCAAGTCCTCGGCCCGGAAGAC",0.115
3,"34.0 (DMSO control at this site: 1-bp insertion 0.184, MH deletion 0.385, edited 0.103) ATTATAGGACCCTGAGGGAGCAGAGATGTGGGAATGGGGGCCGAGCCAATTGTGATGTAAG",0.342
4,"18.0 (DMSO control at this site: 1-bp insertion 0.114, MH deletion 0.789, edited 0.094) GCGCAAGTGCATAAGTTTTTCTTAAGGCGTGCCTTTAAGGCGTGCCTTTGTCGGTCCTGGA",0.683
5,"41.0 (DMSO control at this site: 1-bp insertion 0.022, MH deletion 0.754, edited 0.115) AAAGAGACAGCAGGTATGAATCCATCTTCCTGACCCTTGGGACCAGCCGGGGCAGTGAAGC",0.67
6,"47.0 (DMSO control at this site: 1-bp insertion 0.095, MH deletion 0.585, edited 0.118) GAGTGGTCCCGAGCCAGGAACTGTGTGTGTTGCAGGGGGGCAGTAACTCCCCAACTCCCTC",0.319
7,"35.0 (DMSO control at this site: 1-bp insertion 0.01, MH deletion 0.72, edited 0.098) CCACTTTTAGAGAGGGTGAAAATCATCAGTTATCATCAGGGCAACAAATTGCTTTCTCCTA",0.562
8,"16.0 (DMSO control at this site: 1-bp insertion 0.172, MH deletion 0.29, edited 0.05) CGGACTGCACACATGGGTAGGATCGTGCACGCGAGGTAGGATCGTGCACGCGAAGTTATTC",0.12
9,"19.0 (DMSO control at this site: 1-bp insertion 0.121, MH deletion 0.101, edited 0.057) TCTGCAGGGGTCGGAACCCGGGGGCTAGGGCTATCCCGGGGGCTAGGGCTATTAGCGAACC",0.0547
10,"22.0 (DMSO control at this site: 1-bp insertion 0.573, MH deletion 0.229, edited 0.045) CTGATGGTTGAAGGATTTAGCCGGGGTCCTAGACGCCGGGGTCCTAGACGAAAGGGCCACG",0.0591
11,"38.0 (DMSO control at this site: 1-bp insertion 0.063, MH deletion 0.487, edited 0.17) GGGCTGGGTGCTAAAATGAGGAGCTCCAAGAAGACTGAGGTGAACCTGGAGGCCCCTGAGC",0.441
12,"5.0 (DMSO control at this site: 1-bp insertion 0.214, MH deletion 0.567, edited 0.105) CGCTGACCCGAGACCTACGCGAACCGAAATCGGCGACCGGTGCGCAAGCAGGGCTGGCGTC",0.353
13,"1.0 (DMSO control at this site: 1-bp insertion 0.521, MH deletion 0.323, edited 0.141) GTGTCACAGTGCACGAGTGACGGGATAATGTGCTGACAGGTAATTGATAGGCTTCCAACTT",0.0962
14,"0.0 (DMSO control at this site: 1-bp insertion 0.463, MH deletion 0.339, edited 0.14) AGGATTACCGAGACCTACGCGAACCGAAATCGCTGTCCGGTGCGCAAGCAGGGCTGGCGTC",0.108
15,"3.0 (DMSO control at this site: 1-bp insertion 0.109, MH deletion 0.149, edited 0.09) TGCTAGCGCCCCCACAAAGCGGACCAGCCAGCACTATAGGGAATAAGGCCAACTTGCACCC",0.0553
16,"7.0 (DMSO control at this site: 1-bp insertion 0.128, MH deletion 0.374, edited 0.098) TACTCAACCGAGACCTACGCGAACCGAAATCGTATGCCGGTGCGCAAGCAGGGCTGGCGTC",0.324

row,Target,fraction of microhomology deletions among edited reads
1,"39.0 (DMSO control at this site: 1-bp insertion 0.328, MH deletion 0.371, edited 0.204) CTGCACAGTCACTTAGGATAGGAGAAGATGATGTATAGGGTTTAGTGGGAGATGTTGCAAG",0.105
2,21.0 CGATTGAGAGTCAAACGGGCCAGAAAACTCCGGGAACGGGCCAGAAAACTCCGGGGCATGG,0.0533
3,"25.0 (DMSO control at this site: 1-bp insertion 0.017, MH deletion 0.774, edited 0.143) GGGCCTGAATGGTGTGGACATCTACTCGCTGGTGAGCTGGTGACTGAAAACATTCAGTGGC",0.648
4,"40.0 (DMSO control at this site: 1-bp insertion 0.072, MH deletion 0.192, edited 0.189) GCGAATCAACTGTTCAACAACAGCAGCAGCCACCTGGAGGACTACAGTGGCCTGTCCGTGT",0.0486
5,"42.0 (DMSO control at this site: 1-bp insertion 0.145, MH deletion 0.655, edited 0.132) GGGCTAAACCTATGAGCACAGTAGAACTAAGGGTGGGTGGTGTAGCTAAAGAACTTGACCA",0.384
6,"28.0 (DMSO control at this site: 1-bp insertion 0.035, MH deletion 0.77, edited 0.142) TGGTTCTTCCTTTGTAGAGAGTGTTCATCTGGGAATCTGGGACTTGGATGAGACAATCATT",0.768
7,"2.0 (DMSO control at this site: 1-bp insertion 0.364, MH deletion 0.356, edited 0.125) GGTGCCCCCGAGACCTACGCGAACCGAAATCGATGTCCGGTGCGCAAGCAGGGCTGGCGTC",0.123
8,"4.0 (DMSO control at this site: 1-bp insertion 0.146, MH deletion 0.523, edited 0.125) ACGCCTTAGTGCACGAGTGACGGGATAATGTGGTCTCAGGTAATTGATAGGCTTCCAACTT",0.319
9,"29.0 (DMSO control at this site: 1-bp insertion 0.084, MH deletion 0.745, edited 0.133) TTGATGAACTTCCTCTTCTTCTCATGTCTCCGGTCTCCGGTAGGCCACGTGCATGGCCACT",0.482
10,"17.0 (DMSO control at this site: 1-bp insertion 0.112, MH deletion 0.348, edited 0.058) CCATAGCGCGATAAATATGACGGCTCATCCTGTATGACGGCTCATCCTGTATCAACTGTCC",0.243
11,"45.0 (DMSO control at this site: 1-bp insertion 0.017, MH deletion 0.666, edited 0.101) TTACACAGCATGAACTGCTAGGTGATGATGTCAGATTCGGTTTTACTAACTTCTCCAAAAA",0.515
12,"30.0 (DMSO control at this site: 1-bp insertion 0.074, MH deletion 0.67, edited 0.142) GAGCTGGCATGAGTATTTGTGCCACATGGCTCCCACATGGCTCCACATGCAAGTTTGAAAC",0.335
13,"44.0 (DMSO control at this site: 1-bp insertion 0.181, MH deletion 0.512, edited 0.123) ACACATACCTTCTTCGAGGCAGCCAGCATGATGAGACAGGTCTCCCACAAACACATCGTGT",0.295
14,"20.0 (DMSO control at this site: 1-bp insertion 0.349, MH deletion 0.138, edited 0.084) TACAGGTGTAGACTGGTTACGTGGCTGCGGAATTGACTGGTTACGTGGCTGCGGAATTTTG",0.0478
15,"43.0 (DMSO control at this site: 1-bp insertion 0.134, MH deletion 0.714, edited 0.104) AGTTTAACTTACTCCGGCCAAAAAAGAACTGCACCTCTGGAGCGGGTTAGTGGTGGTGGTA",0.698
16,"33.0 (DMSO control at this site: 1-bp insertion 0.008, MH deletion 0.771, edited 0.112) CATTAAGAGCAGCTGCCGGCCCCCAAGTGGACAGAGCTGGCCCTGCTGATTCAACAGTGCA",0.583
